Screens as filed in PubChem BioAssay.
Shiga inhibitor: Shiga toxin inhibition; Vero cells, Shiga toxin protein synthesis inhibition reporter; inhibition, % at 38.7 µM; 290,000 tested, 9.2% active; AID 2315; in the data active means inhibition mostly above about 28%, no sharp cut-off; inactive means mostly below about 43%
TbPYK inhibitor: blocks Trypanosoma brucei pyruvate kinase; Q57TT1; TbPYK enzyme, Kinase-Glo Plus ATP luminescence, 45 min; Potency, µM (highest dose often 76.8 µM), hits mostly inhibitors; 410,000 tested, 0.12% active; AID 624173; further: nearly all actives have a fitted effect of over 50% in size
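TbPYK + substrate in 50 mM TEA pH 7.2, 100 mM KCl, 10 mM MgCl2, 0.05% BSA, 0.01% Tween-20; cpd pinned; ADP 130 uM final; 45 min RT; Kinase-Glo Plus 10 min; luminescence endpoint.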
Giardia FBPA inh: Giardia lamblia aldolase inhibition. purified Giardia FBPA. Potency, µM (titrated, usually from 59.6 µM), most hits filed as inhibitors. 290,000 tested, 0.71% active; further: nearly all actives have a fitted effect of over 55% in size
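40 nM FBPA preincubated 10 min at RT with compound (up to 57.5 uM final), then substrate plus GAPDH/TPI/NAD/arsenate coupling and diaphorase/resazurin added. Fluorescence read after 20 min at RT, 525/598 nm.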
CHX counter: counter-screen hit for Shiga toxin inhibitors, cycloheximide | AID 2314 | 300,000 tested, 12% active | max response, % | cell reporter, cycloheximide protein synthesis inhibition counterscreen; in the data active means max response mostly above about 13%, no sharp cut-off; inactive means mostly below about 14%; further: read at 38.3 µM for the half of the compounds with a filed dose
Sm TGR inh: S. mansoni TGR enzyme inhibition | Q962Y6 | purified TGR, DTNB reduction, TNB absorbance 405 nm | Potency, µM (titrated, usually from 114 µM), usual class: inhibitors | 360,000 tested, 3% active; further: nearly all actives have a fitted effect of over 60% in size
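Kinetic colorimetric format: TGR-catalysed, NADPH-driven DTNB reduction monitored via TNB absorbance. Enzyme dispensed at 20 nM; compound exposure 15 min at room temperature before reaction start.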
LmPK inh: blocks Leishmania mexicana pyruvate kinase activity; Q27686; purified LmPK, Kinase-Glo ATP luminescence, 1 h; Potency, µM (highest dose often 57.5 µM), actives largely listed as inhibitors; 290,000 tested, 0.37% active; AID 1721
Target sequence (Q27686 whole entry, looked up): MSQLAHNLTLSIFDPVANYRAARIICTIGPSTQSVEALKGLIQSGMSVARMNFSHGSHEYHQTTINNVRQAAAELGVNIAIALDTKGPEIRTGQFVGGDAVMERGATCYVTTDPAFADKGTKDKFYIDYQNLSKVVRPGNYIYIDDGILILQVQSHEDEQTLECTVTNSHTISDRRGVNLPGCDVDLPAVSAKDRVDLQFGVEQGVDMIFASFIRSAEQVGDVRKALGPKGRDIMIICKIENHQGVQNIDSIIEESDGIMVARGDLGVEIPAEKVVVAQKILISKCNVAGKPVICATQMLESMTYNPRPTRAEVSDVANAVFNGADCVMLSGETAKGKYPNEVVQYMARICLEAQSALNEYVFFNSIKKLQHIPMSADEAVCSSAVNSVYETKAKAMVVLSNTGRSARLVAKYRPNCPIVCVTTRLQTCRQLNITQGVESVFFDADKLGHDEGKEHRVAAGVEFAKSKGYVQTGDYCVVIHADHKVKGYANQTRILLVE
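Kinase-Glo luminescence read after 1 h RT reaction of 0.1 nM LmPK with 0.5 mM PEP and 0.1 mM ADP. Activity scaled between uninhibited and enzyme-free controls.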
Each line names hits and unclear results; the compound was inactive in the other large screens. The full list was thinned out, with hits kept by preference. Unless noted, the call rests on the fitted dose curve; in most records, active means well fitted curve in the direction sought with a large enough effect; inconclusive means small, poorly fitted or top-dose-only effect, or another doubt; inactive means no such curve, though single readings can be large; an effect the other way counts as inactive or inconclusive.

OCC1CCCN(C(=S)Nc2ccc(OC(F)F)cc2)C1 (stereo not drawn)	Shiga inhibitor 63.3, CHX counter 26.2
CCOc1ccc(N2C(=O)C(c3ccccc3)=C(c3nc4ccccc4s3)C2NC(C)=O)cc1 (stereo not drawn)	none
Cc1ccc(N=Cc2nc(-c3ccc(C)cc3)oc2O)cc1	Shiga inhibitor 97, CHX counter 27
O=C(Oc1ccc(Cl)cc1)c1ccc(COC(=O)c2cnccn2)cc1	Shiga inhibitor 87, CHX counter 40 (no result: TbPYK inhibitor)
Cc1cc(=O)[nH]c(SCCOc2ccc(OC(C)C)cc2)n1	Shiga inhibitor 47, CHX counter 31
COc1ccc([C@]23Cc4ccccc4C(O2)c2c(cc(C)n(Cc4ccccc4)c2=O)O3)cc1	Giardia FBPA inh inconclusive, Sm TGR inh inconclusive (no result: TbPYK inhibitor)
CC(C)CC(=O)OCc1cc(=O)n2nc(C3CCCCC3)sc2n1	none (no result: Shiga inhibitor, Giardia FBPA inh, CHX counter, LmPK inh)
COC(=O)CSc1nc(SC)nc2c1sc1nc(-c3ccco3)c3c(c12)CC(C)(C)OC3	none (no result: Shiga inhibitor, Giardia FBPA inh, CHX counter, Sm TGR inh, LmPK inh)
COc1ccc(-c2cc(C(=O)OCc3ccccn3)c3ccccc3n2)cc1	CHX counter 27 (no result: Giardia FBPA inh)
O=C(Nc1ccc(N2CCN(C(=O)c3ccco3)CC2)cc1)c1ccccc1	CHX counter 12
O=C(C1=NNCC1c1ccccc1)C1OC1c1ccccc1 (stereo not drawn)	Shiga inhibitor 34, CHX counter 12, Sm TGR inh 22µM
O=c1c(-c2ccc(Br)cc2)coc2c(CN3CCCCC3)c(O)ccc12	none
COc1cc(/C=C/C(=O)NC(C)C)ccc1OCc1ccccc1	none
COc1ccc2cc(CN(Cc3cccs3)Cc3nnnn3Cc3ccccc3)c(=O)[nH]c2c1	none
O=C(NC(=S)Nc1ncccn1)c1ccc(Cl)cc1Cl	Shiga inhibitor 127, Giardia FBPA inh inconclusive, CHX counter 30
COc1cccc(NC(=O)Cn2c(=O)n(CC(=O)NCc3ccc(C)cc3)c(=O)c3sccc32)c1	none (no result: Shiga inhibitor, Giardia FBPA inh, CHX counter, LmPK inh)
COc1cc2[nH]c(=S)nc(NCc3cccs3)c2cc1OC	none
COc1ccc(/C=C/C(=O)Oc2cc(O)cc(O)c2)cc1	Shiga inhibitor 35.1, CHX counter 21.5
CN(C)/C=C(\C#N)C(=O)N/N=C/c1ccccc1	CHX counter 27
CCOC(=O)c1ccc2ncc(C(=O)OCC)c(NCc3ccco3)c2c1	CHX counter 26.7
c1cncc(C2Nc3cccc4cccc(c34)N2)c1	Giardia FBPA inh inconclusive, Sm TGR inh 8.91µM
O=C(CSc1nnnn1C1CCCC1)NCCc1ccccc1	Shiga inhibitor 49, CHX counter 23
CC1(C)CC(=O)c2cnc(N3CCc4ccccc43)nc2C1	Shiga inhibitor 88, CHX counter 51
COc1ccc(CCNC(=O)CCc2cn(Cc3ccc(F)cc3)c3ccccc23)cc1OC	none (no result: Shiga inhibitor, Giardia FBPA inh, CHX counter, LmPK inh)
COc1ccccc1CCc1nnc(CCC(=O)NCC[C@@H]2C[C@@H]3C=C[C@H]2C3)o1	CHX counter 12.5
CCOC(=O)C1=C(CSc2nc(-c3ccccc3)ccc2C#N)OC(N)=C(C#N)C1c1ccc(OC)cc1 (stereo not drawn)	CHX counter 63
Cc1nc2nc(NCc3ccc(Br)cc3)[nH]n2c(=O)c1Cc1ccccc1	none (no result: Shiga inhibitor, Giardia FBPA inh, CHX counter, LmPK inh)
CCc1ccc(Nc2cc(=O)n(C3CCCCC3)c(=O)[nH]2)cc1	Shiga inhibitor 86.5, CHX counter 30.2
Cc1nc2nc(SCC(=O)NCCc3ccc(Cl)cc3)nn2c(C)c1Cc1ccccc1	none (no result: Shiga inhibitor, Giardia FBPA inh, CHX counter, LmPK inh)
C[C@@H]1NS(=O)(=O)[C@H]2C[C@@H]3C=C[C@]2(O3)[C@H]1OC(=O)Nc1ccc(C(F)(F)F)cc1[N+](=O)[O-]	none (no result: Shiga inhibitor, Giardia FBPA inh, CHX counter, LmPK inh)
Cc1cc(C)c2c(N)c(C(=O)c3ccc(Cl)c(Cl)c3)sc2n1	Shiga inhibitor 82
CC(=O)c1sc(NC(=O)CCS(=O)(=O)c2ccc(F)cc2)nc1C	none (no result: Shiga inhibitor, Giardia FBPA inh, CHX counter, Sm TGR inh, LmPK inh)
COc1ccccc1C(=O)Nc1ccc2c(c1)nc(CCNC(=O)c1ccco1)n2C	none
Cc1ccc(N=C2NC(=O)S/C2=C\c2ccco2)cc1	Shiga inhibitor 49, CHX counter 18
O=c1c2ccccc2sc2ccccc12	none (no result: Shiga inhibitor, Giardia FBPA inh, CHX counter, Sm TGR inh, LmPK inh)
O=C(N/N=C/c1ccc2c(c1)OCO2)C(=O)Nc1ccccc1	none
CCCOC(=O)c1ccc(NC(=O)c2ccoc2C)cc1	Shiga inhibitor 88, CHX counter 41, LmPK inh inconclusive
COc1ccc(NC(=O)c2ccc(Cn3cc(Cl)cn3)cc2)cc1	none
O=S(=O)(NCCc1cn2ccsc2n1)c1ccc(Cl)cc1	Sm TGR inh 35µM (no result: Shiga inhibitor, Giardia FBPA inh, CHX counter, LmPK inh)
COCCCNC(=O)c1cnn(-c2ccccc2Cl)c1C1CCN(C(=O)OC(C)(C)C)CC1	none (no result: Shiga inhibitor, Giardia FBPA inh, CHX counter, LmPK inh)
Cc1ccc(-c2cc(-c3ccccc3)c(C#N)c(N)n2)o1	TbPYK inhibitor inconclusive, Giardia FBPA inh inconclusive, Sm TGR inh 3.55µM
COc1ccc(CCNC(=O)CS(=O)Cc2nc(-c3cccs3)oc2C)cc1OC (stereo not drawn)	Sm TGR inh 22µM (no result: Giardia FBPA inh)
Cc1cc(C)c2sc(N(Cc3cccnc3)C(=O)CCOc3ccccc3)nc2c1	none (no result: Shiga inhibitor, Giardia FBPA inh, CHX counter, LmPK inh)
COc1cccc(NC(=O)CN2CCCCCC2)c1	Giardia FBPA inh inconclusive, CHX counter 23 (no result: Shiga inhibitor)
NS(=O)(=O)c1ccc(NC(=O)c2ccc3c(c2)CCCC3)cc1	CHX counter 48
CN1CCN(C(=O)C2CCC(=O)N(Cc3cccc(C(F)(F)F)c3)C2)CC1 (stereo not drawn)	Sm TGR inh 7.94µM (no result: Giardia FBPA inh)
Cc1ccc(Cl)cc1NC(=O)CSc1nc2ccccc2c2nc(-c3ccccc3)nn12	none (no result: Shiga inhibitor, Giardia FBPA inh, CHX counter, LmPK inh)
COc1ccccc1NC(=S)NNC(=O)c1ccc(Cl)cc1Cl	Shiga inhibitor 51, Giardia FBPA inh inconclusive, CHX counter 31
COc1cc(/C=N\NC(=O)c2cccc(Cl)c2)ccc1Oc1ccc([N+](=O)[O-])cn1	Shiga inhibitor 53.5, CHX counter 17.3
CC(=O)Nc1ccccc1C(=O)C(=O)Nc1ccc(C)c(C)c1	Shiga inhibitor 39.9, CHX counter 40.1
O=C1/C(=C/Nc2ccc3c(c2)OCO3)CCc2ccccc21	TbPYK inhibitor inconclusive, Giardia FBPA inh 14µM, Sm TGR inh inconclusive, LmPK inh 13µM
Cc1cc(C)c2c(CN3CCCCC3)cc(=O)oc2c1	CHX counter 10.8
Cc1ccc(NC(=O)COC(=O)c2ccccc2-c2nc3ccccc3s2)c(C)c1	none
O=C(NCCCNc1ccc([N+](=O)[O-])cc1)C(F)(F)F	none
O=[N+]([O-])c1ccc(C23CC4CC(CC(O)(C4)C2)C3)cc1	Shiga inhibitor 63.3, CHX counter 38.9 (no result: TbPYK inhibitor)
Cc1cccc(NC(=O)CN2C(=O)N/C(=C/c3cc(C)n(-c4ccncc4)c3C)C2=O)c1	none
CSc1ncc(C(=O)NCc2ccc(F)cc2)c(-c2ccccc2)n1	none (no result: Shiga inhibitor, Giardia FBPA inh, CHX counter, LmPK inh)
CCCS(=O)(=O)N1CCCC(C(=O)Nc2ccc3c(c2)CCC3)C1 (stereo not drawn)	none (no result: Giardia FBPA inh)
N#CC1=C(S)N(c2ccccc2)C(c2ccc(-c3ccc(Cl)c(Cl)c3)o2)NC1=O (stereo not drawn)	Sm TGR inh 14µM
CCN1C(=O)/C(=C/N2CCc3ccccc32)SC1=S	Shiga inhibitor 68.9, CHX counter 15.8
COc1ccc(-c2cc3ccc(O)c(CN4CCCC(C)C4)c3oc2=O)cc1OC (stereo not drawn)	none (no result: Shiga inhibitor, Giardia FBPA inh, CHX counter, LmPK inh)
CC1=C(C(=O)OCc2ccccc2)C(c2ccsc2)C(C#N)=C(N)O1 (stereo not drawn)	none
CCC1=C[C@@H]2CN(C1)Cc1c([nH]c3ccccc13)[C@@](C(=O)OC)(c1cc3c(cc1OC)N(C)[C@@H]1[C@@](O)(C(=O)OC)[C@H](OC(C)=O)[C@]4(CC)C=CCN5CC[C@]31[C@@H]54)C2	none (no result: Shiga inhibitor, Giardia FBPA inh, CHX counter, Sm TGR inh, LmPK inh)
Cc1ccc(-n2ncc3c(SCc4ccccc4)ncnc32)cc1	CHX counter 19.9
